Data reported in PMC7862700, “An all-to-all approach to the identification of sequence-specific readers for epigenetic DNA modifications on cytosine”.

Legend:
Experiment in all cases: DAPPL (digital affinity profiling via proximity ligation, sequencing); 10 mM Tris-HCl pH 7.5, 50 mM NaCl, 1 mM DTT, 4% glycerol, room temperature, 30 min; GST-TFs on glutathione beads, 16-mer random dsDNA library, 0.1% formaldehyde crosslink after washing; high values mean tight binding
Conditions in all cases: protein: recombinant; tags: N-terminal GST; dsDNA, one strand shown
[1] = molecular target: T1, FLI1 (Homo sapiens, UniProt Q01543 1-452)
T1 sequence: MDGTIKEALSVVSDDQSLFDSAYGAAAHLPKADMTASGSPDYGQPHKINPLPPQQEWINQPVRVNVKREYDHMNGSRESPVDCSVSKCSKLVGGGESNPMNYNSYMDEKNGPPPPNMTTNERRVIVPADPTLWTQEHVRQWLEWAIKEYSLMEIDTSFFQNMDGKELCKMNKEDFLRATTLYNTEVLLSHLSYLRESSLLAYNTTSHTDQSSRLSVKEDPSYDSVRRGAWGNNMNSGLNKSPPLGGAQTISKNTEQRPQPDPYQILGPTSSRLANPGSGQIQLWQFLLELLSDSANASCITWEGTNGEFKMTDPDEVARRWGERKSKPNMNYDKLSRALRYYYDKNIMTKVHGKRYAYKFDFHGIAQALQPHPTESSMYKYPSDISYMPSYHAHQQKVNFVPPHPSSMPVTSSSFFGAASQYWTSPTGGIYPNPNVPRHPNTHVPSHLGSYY
Summary of the method: (§1)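 After expression in yeast as GST fusions, human transcription factors were bound to glutathione beads, DNA-barcoded and mixed with a tag-only sample. The pools were incubated with 200 nmole of a 16-mer random double-stranded DNA library in Tris/NaCl/DTT/glycerol buffer (30 min, room temperature), washed and crosslinked with 0.1% formaldehyde. Proximity ligation with BsaI/T4 ligase ran for 1 h at 37 °C, before PCR amplification and sequencing on an Illumina NextSeq500. Binding signal is a hexamer's read frequency for a factor divided by its frequency for the tag-only sample.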

[2] = molecular target: T2, ELK1 (Homo sapiens, UniProt P19419 1-428)
T2 sequence: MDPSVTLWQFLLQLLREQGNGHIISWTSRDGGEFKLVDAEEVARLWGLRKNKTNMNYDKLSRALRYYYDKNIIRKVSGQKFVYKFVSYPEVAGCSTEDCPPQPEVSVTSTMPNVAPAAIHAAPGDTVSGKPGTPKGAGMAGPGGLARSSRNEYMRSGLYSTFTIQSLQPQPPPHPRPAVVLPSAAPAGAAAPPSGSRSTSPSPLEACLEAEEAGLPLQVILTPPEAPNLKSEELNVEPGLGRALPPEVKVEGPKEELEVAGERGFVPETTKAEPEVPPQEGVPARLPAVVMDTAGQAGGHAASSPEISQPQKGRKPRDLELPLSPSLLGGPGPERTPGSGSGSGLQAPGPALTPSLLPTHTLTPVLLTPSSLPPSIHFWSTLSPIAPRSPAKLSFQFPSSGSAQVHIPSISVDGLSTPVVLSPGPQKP
Summary of the method: as §1

[3] = molecular target: T3, GABPA (Homo sapiens, UniProt Q06546 1-454)
T3 sequence: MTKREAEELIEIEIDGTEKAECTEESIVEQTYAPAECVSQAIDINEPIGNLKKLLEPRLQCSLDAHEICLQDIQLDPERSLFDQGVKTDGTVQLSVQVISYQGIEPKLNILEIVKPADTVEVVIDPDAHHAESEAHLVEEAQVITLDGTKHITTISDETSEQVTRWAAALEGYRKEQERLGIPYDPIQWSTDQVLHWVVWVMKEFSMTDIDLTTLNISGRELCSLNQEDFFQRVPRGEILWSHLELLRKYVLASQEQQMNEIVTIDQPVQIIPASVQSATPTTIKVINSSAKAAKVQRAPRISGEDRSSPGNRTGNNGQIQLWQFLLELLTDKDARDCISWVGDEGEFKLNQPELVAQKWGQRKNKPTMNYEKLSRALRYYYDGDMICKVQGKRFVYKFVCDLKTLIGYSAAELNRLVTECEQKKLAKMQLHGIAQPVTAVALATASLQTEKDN
Summary of the method: as §1

[4] = molecular target: T4, ERG (Homo sapiens, UniProt P11308 1-479)
T4 sequence: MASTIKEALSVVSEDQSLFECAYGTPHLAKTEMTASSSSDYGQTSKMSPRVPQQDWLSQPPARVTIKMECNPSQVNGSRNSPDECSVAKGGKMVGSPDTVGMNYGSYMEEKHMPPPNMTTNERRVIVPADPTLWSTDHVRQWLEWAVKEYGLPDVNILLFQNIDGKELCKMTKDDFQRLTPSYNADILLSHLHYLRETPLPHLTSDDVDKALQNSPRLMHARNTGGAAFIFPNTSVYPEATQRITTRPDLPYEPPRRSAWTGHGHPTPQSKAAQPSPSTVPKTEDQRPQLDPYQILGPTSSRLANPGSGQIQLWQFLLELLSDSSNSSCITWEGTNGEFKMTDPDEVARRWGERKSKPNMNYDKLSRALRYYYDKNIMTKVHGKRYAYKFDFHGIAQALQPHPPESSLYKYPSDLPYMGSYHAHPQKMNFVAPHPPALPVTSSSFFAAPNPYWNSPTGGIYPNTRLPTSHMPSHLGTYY
Summary of the method: as §1

[5] = molecular target: ELF1 (Homo sapiens, UniProt P32519 1-619)
Summary of the method: as §1

[6] = molecular target: T5, EHF (Homo sapiens, UniProt Q9NZC4 1-300)
T5 sequence: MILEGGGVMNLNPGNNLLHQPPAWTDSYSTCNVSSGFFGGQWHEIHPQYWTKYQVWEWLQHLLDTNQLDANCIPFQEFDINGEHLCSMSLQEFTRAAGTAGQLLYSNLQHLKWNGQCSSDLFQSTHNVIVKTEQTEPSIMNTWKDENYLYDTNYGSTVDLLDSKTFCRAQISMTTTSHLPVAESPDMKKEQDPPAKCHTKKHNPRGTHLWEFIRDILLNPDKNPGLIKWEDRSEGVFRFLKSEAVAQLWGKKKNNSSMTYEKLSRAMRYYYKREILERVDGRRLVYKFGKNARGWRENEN
Summary of the method: as §1

[7] = molecular target: SPI1 (Homo sapiens, UniProt P17947 1-270)
Summary of the method: as §1

[8] = molecular target: SPIB (Homo sapiens, UniProt Q01892 1-262)
Summary of the method: as §1

[9] = molecular target: T6, ELK3 (Homo sapiens, UniProt P41970 1-407)
T6 sequence: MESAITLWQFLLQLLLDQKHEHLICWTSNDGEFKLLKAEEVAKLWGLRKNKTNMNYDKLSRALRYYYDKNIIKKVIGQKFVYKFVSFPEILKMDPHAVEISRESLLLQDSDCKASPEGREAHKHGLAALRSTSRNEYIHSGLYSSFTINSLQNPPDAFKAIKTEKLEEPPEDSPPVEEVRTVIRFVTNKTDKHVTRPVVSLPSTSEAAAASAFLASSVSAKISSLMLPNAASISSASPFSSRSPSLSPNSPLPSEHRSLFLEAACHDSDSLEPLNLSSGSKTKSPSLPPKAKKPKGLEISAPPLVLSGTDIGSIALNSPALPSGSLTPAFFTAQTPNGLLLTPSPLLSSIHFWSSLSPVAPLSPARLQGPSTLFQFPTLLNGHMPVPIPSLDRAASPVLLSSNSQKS
Summary of the method: as §1

Chain of ELF1 (P32519 whole entry): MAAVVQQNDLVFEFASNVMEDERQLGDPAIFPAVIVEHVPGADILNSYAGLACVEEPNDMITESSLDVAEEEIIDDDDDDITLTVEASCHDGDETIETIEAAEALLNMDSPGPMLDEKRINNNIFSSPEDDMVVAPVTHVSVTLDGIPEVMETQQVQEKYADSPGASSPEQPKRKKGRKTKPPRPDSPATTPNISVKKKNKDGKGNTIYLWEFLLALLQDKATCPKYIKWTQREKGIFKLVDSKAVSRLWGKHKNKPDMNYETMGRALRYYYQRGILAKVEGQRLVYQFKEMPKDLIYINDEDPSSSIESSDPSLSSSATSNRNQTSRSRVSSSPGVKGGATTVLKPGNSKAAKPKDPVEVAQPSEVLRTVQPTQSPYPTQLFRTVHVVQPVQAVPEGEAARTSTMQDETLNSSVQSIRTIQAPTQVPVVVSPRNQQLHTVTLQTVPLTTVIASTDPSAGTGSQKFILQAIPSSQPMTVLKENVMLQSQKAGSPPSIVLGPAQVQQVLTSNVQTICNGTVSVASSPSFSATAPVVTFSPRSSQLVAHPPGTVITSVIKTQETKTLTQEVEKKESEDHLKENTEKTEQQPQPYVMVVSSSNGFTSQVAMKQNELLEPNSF
Chain of SPIB (Q01892 whole entry): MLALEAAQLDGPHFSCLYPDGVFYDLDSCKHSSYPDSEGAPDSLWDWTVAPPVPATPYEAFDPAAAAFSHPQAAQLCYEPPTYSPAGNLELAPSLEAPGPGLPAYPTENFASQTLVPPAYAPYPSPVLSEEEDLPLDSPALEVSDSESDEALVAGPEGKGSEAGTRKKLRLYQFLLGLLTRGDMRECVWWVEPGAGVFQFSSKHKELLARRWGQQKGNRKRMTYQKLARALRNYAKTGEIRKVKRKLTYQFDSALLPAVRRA

Sequence	binding signal [1]	binding signal [2]	binding signal [3]	binding signal [4]	binding signal [5]	binding signal [6]	binding signal [7]	binding signal [8]	binding signal [9]
AACGTC	1.07 fold enrichment (6-mer frequency, TF over GST control)	1.09 fold enrichment (6-mer frequency, TF over GST control)	1.1 fold enrichment (6-mer frequency, TF over GST control)	1.07 fold enrichment (6-mer frequency, TF over GST control)	1.05 fold enrichment (6-mer frequency, TF over GST control)	1.12 fold enrichment (6-mer frequency, TF over GST control)	1.02 fold enrichment (6-mer frequency, TF over GST control)	1.13 fold enrichment (6-mer frequency, TF over GST control)	1.24 fold enrichment (6-mer frequency, TF over GST control)
CACTGC	1.45 fold enrichment (6-mer frequency, TF over GST control)	1.46 fold enrichment (6-mer frequency, TF over GST control)	1.32 fold enrichment (6-mer frequency, TF over GST control)	1.41 fold enrichment (6-mer frequency, TF over GST control)	1.44 fold enrichment (6-mer frequency, TF over GST control)	1.58 fold enrichment (6-mer frequency, TF over GST control)	1.38 fold enrichment (6-mer frequency, TF over GST control)	1.44 fold enrichment (6-mer frequency, TF over GST control)	1.51 fold enrichment (6-mer frequency, TF over GST control)
TGTACC	1.42 fold enrichment (6-mer frequency, TF over GST control)	1.36 fold enrichment (6-mer frequency, TF over GST control)	1.29 fold enrichment (6-mer frequency, TF over GST control)	1.26 fold enrichment (6-mer frequency, TF over GST control)	1.34 fold enrichment (6-mer frequency, TF over GST control)	1.35 fold enrichment (6-mer frequency, TF over GST control)	1.33 fold enrichment (6-mer frequency, TF over GST control)	1.22 fold enrichment (6-mer frequency, TF over GST control)	1.28 fold enrichment (6-mer frequency, TF over GST control)
CCGCTA	1.45 fold enrichment (6-mer frequency, TF over GST control)	1.37 fold enrichment (6-mer frequency, TF over GST control)	1.2 fold enrichment (6-mer frequency, TF over GST control)	1.37 fold enrichment (6-mer frequency, TF over GST control)	1.27 fold enrichment (6-mer frequency, TF over GST control)	1.41 fold enrichment (6-mer frequency, TF over GST control)	1.51 fold enrichment (6-mer frequency, TF over GST control)	1.46 fold enrichment (6-mer frequency, TF over GST control)	1.37 fold enrichment (6-mer frequency, TF over GST control)
AATGGG	1.26 fold enrichment (6-mer frequency, TF over GST control)	1.24 fold enrichment (6-mer frequency, TF over GST control)	1.18 fold enrichment (6-mer frequency, TF over GST control)	1.16 fold enrichment (6-mer frequency, TF over GST control)	1.2 fold enrichment (6-mer frequency, TF over GST control)	1.29 fold enrichment (6-mer frequency, TF over GST control)	1.34 fold enrichment (6-mer frequency, TF over GST control)	1.22 fold enrichment (6-mer frequency, TF over GST control)	1.08 fold enrichment (6-mer frequency, TF over GST control)
ATGTGC	1.05 fold enrichment (6-mer frequency, TF over GST control)	1.1 fold enrichment (6-mer frequency, TF over GST control)	1.1 fold enrichment (6-mer frequency, TF over GST control)	1.14 fold enrichment (6-mer frequency, TF over GST control)	1.19 fold enrichment (6-mer frequency, TF over GST control)	1.05 fold enrichment (6-mer frequency, TF over GST control)	1.06 fold enrichment (6-mer frequency, TF over GST control)	1.15 fold enrichment (6-mer frequency, TF over GST control)	1.09 fold enrichment (6-mer frequency, TF over GST control)
TACGGC	1.18 fold enrichment (6-mer frequency, TF over GST control)	1.25 fold enrichment (6-mer frequency, TF over GST control)	1.23 fold enrichment (6-mer frequency, TF over GST control)	1.24 fold enrichment (6-mer frequency, TF over GST control)	1.18 fold enrichment (6-mer frequency, TF over GST control)	1.2 fold enrichment (6-mer frequency, TF over GST control)	1.18 fold enrichment (6-mer frequency, TF over GST control)	1.25 fold enrichment (6-mer frequency, TF over GST control)	1.16 fold enrichment (6-mer frequency, TF over GST control)
